In the library only some 5% were active in any assay of this set; here they are far more common.
Vaccinia Venus – inhibitors of vaccinia virus (Venus reporter). actives 0.46% (n = 330,000). Vaccinia virus Venus reporter expression, fluorescence. Potency, µM (series often up to 36.5 µM), for the others: top-dose activity change, negative = inhibition, usual class: inhibitors; calls by dose curve; tested in A549 cells; note: potency is the fitted concentration of half-maximal effect; nearly all actives have a fitted effect of over 30% in size
HCMV antiviral – blocks human cytomegalovirus replication; HFF cells, HCMV-luciferase reporter, 72 h; hits give low values; activity change, negative = inhibition, % at 57.5 µM; actives 4.5% (n = 410,000); AID 1259415; in the data active = activity change below about -60%; inconclusive = no clear call, values can overlap the other calls; inactive = above about -39%
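HFF cells seeded 16 h at 37C, treated with compounds, infected with luciferase-reporter HCMV at MOI 1 PFU/cell; luciferase read at 72 h post infection, normalized to buffer-only and Salinomycin controls.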
Tb PYK inh – blocks Trypanosoma brucei pyruvate kinase; TbPYK enzyme, Kinase-Glo Plus ATP luminescence, 45 min; Q57TT1; Potency, µM (doses to about 76.8 µM), without a hit: at the highest dose activity, negative = inhibition, hits mostly inhibitors; actives 0.12% (n = 410,000); AID 624173; note: potency is the fitted concentration of half-maximal effect; nearly all actives have a fitted effect of over 50% in size
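Luminescent Kinase-Glo Plus end-point after 45 min room-temperature reaction of T. brucei pyruvate kinase started with 130 uM ADP (final). Buffer TEA 50 mM pH 7.2 with KCl, MgCl2, BSA, Tween-20; titration-based qHTS with fitted concentration-effect curves.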
LmPK inhibitor – blocks Leishmania mexicana pyruvate kinase activity. Potency, µM (titrated, usually from 57.5 µM), for inactives: top-dose activity change, negative = inhibition, usual class: inhibitors. Q27686. purified LmPK, Kinase-Glo ATP luminescence, 1 h. actives 0.37% (n = 290,000); note: potency is the fitted concentration of half-maximal effect
Target sequence (Q27686 whole entry, looked up): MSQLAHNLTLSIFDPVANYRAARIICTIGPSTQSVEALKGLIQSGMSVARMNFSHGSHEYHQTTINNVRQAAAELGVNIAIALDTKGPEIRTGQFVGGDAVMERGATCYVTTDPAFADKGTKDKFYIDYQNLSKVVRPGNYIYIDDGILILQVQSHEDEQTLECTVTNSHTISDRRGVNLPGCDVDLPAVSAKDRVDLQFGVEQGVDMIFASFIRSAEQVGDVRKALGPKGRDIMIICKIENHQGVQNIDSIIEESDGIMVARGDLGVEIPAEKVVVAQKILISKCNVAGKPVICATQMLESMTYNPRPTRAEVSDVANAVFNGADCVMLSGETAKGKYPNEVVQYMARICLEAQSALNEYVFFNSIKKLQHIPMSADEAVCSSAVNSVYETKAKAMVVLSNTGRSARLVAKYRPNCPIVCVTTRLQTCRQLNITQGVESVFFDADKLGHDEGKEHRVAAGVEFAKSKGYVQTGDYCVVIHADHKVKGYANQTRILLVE
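ATP generated from ADP (0.1 mM) and PEP (0.5 mM) by 0.1 nM LmPK over 1 h at room temperature (pH 7.2 imidazole buffer) was detected by coupled luciferase luminescence. Values were normalized to uninhibited and no-enzyme wells.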
Vaccinia mCherry – vaccinia inhibition (mCherry reporter); Vaccinia virus mCherry reporter infection, fluorescence; Potency, µM (titrated, usually from 36.5 µM), for inactives: top-dose activity change, negative = inhibition, hits mostly inhibitors; actives 0.63% (n = 310,000); calls by dose curve; tested in A549 cells; note: potency is the fitted concentration of half-maximal effect; nearly all actives have a fitted effect of over 35% in size
An asterisk follows results filed as active; i = inactive; ? = inconclusive; nt = not tested or not shown; + = active, no number; ! = not confirmed by another sample; [ ] = another dose, or the depositor's remark. Unless noted, calls come from the whole dose curve; as a rule, active = well fitted curve in the direction sought with a large enough effect; inconclusive = small, poorly fitted or top-dose-only effect, or another doubt; inactive = no such curve, though single readings can be large; an effect the other way counts as inactive or inconclusive. % is set by controls: 0 for no effect and ±100 for the full control effect.

SMILES	Vaccinia Venus	HCMV antiviral	Tb PYK inh	LmPK inhibitor	Vaccinia mCherry
COc1cc(CC2COC(=O)C2(O)Cc2ccc(O)c(OC)c2)ccc1O (stereo not given)	-18%	?	4%	3%	i
C(=NN1CCCCCC1)c1cccc2ccccc12	-3%	-20	-4%	nt	-9%
CC1CCN(CCC(=O)Nc2ccc3c(c2)CCC3)CC1	-2%	-80*	5%	4%	i
CC(C)(C)c1ccc(-n2ncc3c2CCCC3NC(=O)c2cnccn2)cc1 (stereo not given)	-21%	-63*	0%	1%	?
COC(=O)c1sccc1NC(=O)Nc1ccc(Cl)c(Cl)c1	-20%	-71*	-4%	-2%	nt
CCSc1ncc(Cl)c(C(=O)Nc2ccc(S(=O)(=O)N3CCC(C)CC3)cc2)n1	-20%	?	-1%	nt	?
CCS(=O)(=O)c1nc(S(=O)(=O)c2ccc(Cl)cc2)c(N2CCN(C)CC2)s1	-8%[7.34 µM]	-77*	5%	-1%	-2%[7.34 µM]
O=C(NNC(=O)c1ccc([N+](=O)[O-])o1)c1ccccc1	?	-92*	-2%	-4%	nt
CC(NC(=O)c1cc([N+](=O)[O-])cc([N+](=O)[O-])c1)c1ccc(-n2ccnc2)cc1 (stereo not given)	-5%	10	-6%	-8%	i
O=C(/C(=C/c1ccc(Cl)cc1)c1nc2ccccc2[nH]1)c1cccs1	nt	nt	-4%	-2%	nt
Fc1cc(F)cc(-c2c(-c3ccccc3)ncc3ccc(F)cc23)c1	-15%	-7	-24%	nt	-29%
CN(C)c1ccc(/C=C2/C(=N\O)C3CCN2CC3)cc1	-20%	-98*	-20%	-4%	-26%
Cc1ccc(C(=O)OCC(=O)Nc2ccccc2)cc1S(=O)(=O)N1CCCCC1	nt	-6	1%	nt	nt
COCC(=O)NC1CC2CCC(C1)N2C(=S)Nc1ccccc1C(=O)OC (stereo not given)	-11%	-83*	2%	4%	6%
Cc1c(C(=O)NCCN2CCOCC2)oc2ccc(S(=O)(=O)N3CCCCCC3)cc12	-11%	-100*	-1%	-10%	-19%
CCn1c(=O)c2sccc2n2c(CCCC(=O)N3CCN(c4cc(Cl)ccc4C)CC3)nnc12	-8%	-5	0%	nt	-13%
CCOC(=O)C(=Cc1ccc(-n2ccnc2)cc1)C(=O)OCC	?	-86*	-6%	-2%	?
CC(C)CC(=O)Nc1cc2c3c(c1)CCN3C(=O)CC2	nt	13	3%	-5%	nt
CCOC(=O)Nc1ccc2c(c1)N(C(=O)CCN(CC)CC)c1ccccc1CC2	nt	1	-4%	7%	nt
Cc1ccc(Nc2nc(-c3ccc(S(=O)(=O)N4CCCC4)cc3)cs2)cc1C	nt	nt	0%	1%	nt
CS(=O)(=O)N1CCN(c2ccccc2NC(=O)c2cccc3ccccc23)CC1	-14%	?	-2%	3%	-17%
Cc1cccc(C)c1Nc1c(-c2ccccn2)nc2ccccn12	nt	-97*	-4%	-1%	nt
CCCc1cc(=O)[nH]c(SCC(=O)N2c3ccccc3NC(=O)C2(C)C)n1	nt	5	4%	nt	nt
O=C(C1CC1)N1CCN(c2ccnc3cc(Cl)ccc23)CC1	-5%	?	2%	2%	i
Cc1cc(Br)c(NC(=O)CCl)c(Br)c1	?	-66*	-4%	1%	?
CC(=O)c1c(-c2ccc(Cl)cc2)c2ccccc2[nH]c1=O	-12%	?	1%	1%	i
O=C(NCC(=O)N(CCN1CCOCC1)C(C(=O)NC1CCCC1)c1ccccc1)c1cccs1 (stereo not given)	-8%	?	-7%	3%	i
O=C(c1cc(COc2ccc(F)cc2Cl)on1)N1CCCCCC1	nt	70	2%	-3%	nt

Bioassay records (PubChem)
